Data from the supplement of paper PMC8728848.
The entries come from a sample that favours the strongest signals as a whole.

Experiments:
Test in all cases: glycan array binding signal (z-score within array); higher = stronger binding
Conditions in all cases: glycan notation: IUPAC condensed, linker removed
[1] = target: GlcNAc(b1-3)Gal(b1-4)GlcNAc(b1-6)[GlcNAc(b1-3)]Gal(b1-4)GlcNAc
Summary of the method: (§1)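 Columns mapping to the same glycan were averaged after glycan names were converted to IUPAC-condensed notation. The data come from 3228 arrays in the Consortium for Functional Glycomics database, limited to those with an available protein sequence. Binding is reported as a within-array Z-score averaged across arrays of one protein sequence and across linkers.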

GlcNAc(b1-3)Man = target: GlcNAc(b1-3)Man
Summary of the method: as §1

[2] = target: GlcNAc(b1-4)GlcNAc(b1-4)GlcNAc(b1-4)GlcNAc(b1-4)GlcNAc(b1-4)GlcNAc
Summary of the method: as §1

[3] = target: GlcNAc6S(b1-3)Gal(b1-4)GlcNAc
Summary of the method: as §1

Kdn(a2-6)Gal(b1-4)GlcNAc = target: Kdn(a2-6)Gal(b1-4)GlcNAc
Summary of the method: as §1

[4] = target: Man(a1-3)[Man(a1-6)]Man(a1-6)[Man(a1-3)]Man
Summary of the method: as §1

Man(b1-4)GlcNAc = target: Man(b1-4)GlcNAc
Summary of the method: as §1

[5] = target: Neu5Ac(a2-3)Gal(b1-3)GalNAc(b1-4)[Neu5Ac(a2-3)]Gal(b1-4)Glc
Summary of the method: as §1

[6] = target: Neu5Ac(a2-3)Gal(b1-3)GlcNAc(b1-2)Man(a1-3)[Neu5Ac(a2-3)Gal(b1-3)GlcNAc(b1-2)Man(a1-6)]Man(b1-4)GlcNAc(b1-4)GlcNAc
Summary of the method: as §1

[7] = target: Neu5Ac(a2-3)Gal(b1-4)GlcNAc(b1-2)[Neu5Ac(a2-3)Gal(b1-4)GlcNAc(b1-6)]Man(a1-6)[Neu5Ac(a2-3)Gal(b1-4)GlcNAc(b1-2)Man(a1-3)]Man(b1-4)GlcNAc(b1-4)GlcNAc
Summary of the method: as §1

[8] = target: Neu5Ac(a2-3)Gal(b1-4)GlcNAc(b1-3)Gal(b1-4)GlcNAc(b1-3)Gal(b1-4)GlcNAc
Summary of the method: as §1

[9] = target: Neu5Ac(a2-3)Gal(b1-4)GlcNAc(b1-3)Gal(b1-4)GlcNAc(b1-3)[Neu5Ac(a2-3)Gal(b1-4)GlcNAc(b1-3)Gal(b1-4)GlcNAc(b1-6)]GalNAc
Summary of the method: as §1

[10] = target: Neu5Ac(a2-3)Gal(b1-4)GlcNAc(b1-6)GalNAc
Summary of the method: as §1

[11] = target: Neu5Ac(a2-6)Gal(b1-4)GlcNAc(b1-2)Man(a1-3)[Neu5Ac(a2-6)Gal(b1-4)GlcNAc(b1-2)Man(a1-6)]Man(b1-4)GlcNAc(b1-4)GlcNAc
Summary of the method: as §1

[12] = target: Neu5Ac(a2-6)Gal(b1-4)GlcNAc(b1-2)[Neu5Ac(a2-6)Gal(b1-4)GlcNAc(b1-4)]Man(a1-3)[GlcNAc(b1-4)][Neu5Ac(a2-6)Gal(b1-4)GlcNAc(b1-2)[Neu5Ac(a2-6)Gal(b1-4)GlcNAc(b1-6)]Man(a1-6)]Man(b1-4)GlcNAc(b1-4)GlcNAc
Summary of the method: as §1

[13] = target: Neu5Ac(a2-6)Gal(b1-4)GlcNAc(b1-6)GalNAc
Summary of the method: as §1

[14] = target: Neu5Ac(a2-6)Gal(b1-4)GlcNAc(b1-6)[Gal(b1-3)GlcNAc(b1-3)]Gal(b1-4)Glc
Summary of the method: as §1

[15] = target: Neu5Ac(a2-6)GalNAc(b1-4)GlcNAc6S
Summary of the method: as §1

[16] = target: Neu5Ac(a2-8)Neu5Ac(a2-8)Neu5Ac
Summary of the method: as §1

[17] = target: Neu5Gc(a2-3)Gal(b1-3)[Fuc(a1-4)]GlcNAc
Summary of the method: as §1

[18] = target: Neu5Gc(b2-6)Gal(b1-4)GlcNAc
Summary of the method: as §1

B1: CvGal2 (Crassostrea virginica) (protein)
chain: MGSSHHHHHHSSGLVPRGSHMRIREAGKRKDTTKVYQIPDGLFPGQQVMLRGRVPWGSKSFSINFSATPRMGEGDILFHLNPRPSEGVCIRNALLNGSWGAEEKWQPYFPFDDGRSFSVKIEVTNDAFRTFVNGRPFVDFLHRTDFRAGKYLTLREGAEYYDVIFQSKPNIPLTTAIHNGMRIGKTIRIRGMCTAQDGFAINFNDNRNNIYFHFNARPAQRTVVRNSYFGSWGNEETAISKEFPFYPFLYFYASFVCMEDKFAVYVNDEHFIDFAHRGNPNNISVLQIKGSVNVLDTECLEPMGEDAMTEVDSGLENGDLFVLNGLMTERGKTFAVNFLNGFTENDDIALHFNPRKSTGEVVLNSRYGGAWQSEEKVALPGVFWSNRPLQVKVETKRNKFKIYVNGVDLAKYKIRGNVEDVHAVQVKGDVFLLETLLLKRLMKPVWERLTGGIRPGTWVTLQGTPKKNWQQFVVNFALDDTLDGDIAFHFNVRRGARQVVRNHRQSGAWGREETVTPFFAFDSEATFEIVFFVKEEKFLIYFNGKLFFEFVHRVPVERITHIYMDGDCNFYEPEVVI
glycan array binding signal (z-score) [1]: -0.345
glycan array binding signal (z-score) (GlcNAc(b1-3)Man): -0.33
glycan array binding signal (z-score) [2]: -0.345
glycan array binding signal (z-score) [3]: -0.328
glycan array binding signal (z-score) (Kdn(a2-6)Gal(b1-4)GlcNAc): -0.329
glycan array binding signal (z-score) [4]: -0.325
glycan array binding signal (z-score) (Man(b1-4)GlcNAc): -0.333
glycan array binding signal (z-score) [5]: -0.328
glycan array binding signal (z-score) [6]: -0.338
glycan array binding signal (z-score) [7]: -0.325
glycan array binding signal (z-score) [8]: -0.337
glycan array binding signal (z-score) [9]: -0.323
glycan array binding signal (z-score) [10]: -0.339
glycan array binding signal (z-score) [11]: -0.305
glycan array binding signal (z-score) [12]: -0.336
glycan array binding signal (z-score) [13]: -0.339
glycan array binding signal (z-score) [14]: -0.133
glycan array binding signal (z-score) [15]: -0.331
glycan array binding signal (z-score) [16]: -0.335
glycan array binding signal (z-score) [17]: -0.338
glycan array binding signal (z-score) [18]: -0.336
